We go through 17 compounds from ChEMBL document CHEMBL1961873, “Compounds: GSK PKIS; Assays: Nanosyn kinase panel” (2012).

The inhibition is the change of the read-out against control, counted positive when it falls.

Each structure is given as a SMILES string.

The target in assay [1] is Glycogen synthase kinase-3 beta (Homo sapiens) (UniProt P49841). The settings on record: at 1 µM.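 Further: reported values are mean percent inhibition of GSK3B.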
The target in assay [2] is Homeodomain-interacting protein kinase 1 (Homo sapiens) (UniProt Q86Z02). Particulars: at 0.1 µM.
Assay [3] has the same target. Particulars: at 1 µM.
In assay [4] the target is T1, Homeodomain-interacting protein kinase 4 (Homo sapiens) (UniProt Q8NE63).
T1 sequence (whole entry): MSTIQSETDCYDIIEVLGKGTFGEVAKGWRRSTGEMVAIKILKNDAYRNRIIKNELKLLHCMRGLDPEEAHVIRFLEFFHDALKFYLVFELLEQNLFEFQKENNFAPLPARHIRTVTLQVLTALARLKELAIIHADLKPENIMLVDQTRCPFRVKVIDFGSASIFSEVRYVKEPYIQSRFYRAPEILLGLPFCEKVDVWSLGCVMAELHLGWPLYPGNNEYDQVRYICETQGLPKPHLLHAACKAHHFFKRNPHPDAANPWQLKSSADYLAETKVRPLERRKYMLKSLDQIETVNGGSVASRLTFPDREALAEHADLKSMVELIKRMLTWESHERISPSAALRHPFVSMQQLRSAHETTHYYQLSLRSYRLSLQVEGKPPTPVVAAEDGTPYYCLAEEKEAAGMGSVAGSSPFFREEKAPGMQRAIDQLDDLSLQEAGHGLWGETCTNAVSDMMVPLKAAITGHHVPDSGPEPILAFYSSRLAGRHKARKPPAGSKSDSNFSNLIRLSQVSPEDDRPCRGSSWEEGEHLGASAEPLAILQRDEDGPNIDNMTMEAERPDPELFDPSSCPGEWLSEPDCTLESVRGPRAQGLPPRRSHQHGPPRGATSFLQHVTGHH
The settings on record: at 0.1 µM.

In assay [5] the target is T1, Homeodomain-interacting protein kinase 4 (Homo sapiens). Particulars: at 1 µM.
Assay [6] addresses Mitogen-activated protein kinase 9 (Homo sapiens) (UniProt P45984). Particulars: at 0.1 µM.
Assay [7] shares this target. The settings on record: at 1 µM.
For assay [8], the target named is Mitogen-activated protein kinase 1 (Homo sapiens) (UniProt P28482). The settings on record: at 0.1 µM.
Assay [9] has the same target. The settings on record: at 1 µM.
Assay [10] has as its target Mitogen-activated protein kinase 3 (Homo sapiens) (UniProt P27361). Particulars: at 0.1 µM.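 Further: each value is a mean inhibition figure.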

Mitogen-activated protein kinase 9 (Homo sapiens), sequence (P45984 whole entry, looked up): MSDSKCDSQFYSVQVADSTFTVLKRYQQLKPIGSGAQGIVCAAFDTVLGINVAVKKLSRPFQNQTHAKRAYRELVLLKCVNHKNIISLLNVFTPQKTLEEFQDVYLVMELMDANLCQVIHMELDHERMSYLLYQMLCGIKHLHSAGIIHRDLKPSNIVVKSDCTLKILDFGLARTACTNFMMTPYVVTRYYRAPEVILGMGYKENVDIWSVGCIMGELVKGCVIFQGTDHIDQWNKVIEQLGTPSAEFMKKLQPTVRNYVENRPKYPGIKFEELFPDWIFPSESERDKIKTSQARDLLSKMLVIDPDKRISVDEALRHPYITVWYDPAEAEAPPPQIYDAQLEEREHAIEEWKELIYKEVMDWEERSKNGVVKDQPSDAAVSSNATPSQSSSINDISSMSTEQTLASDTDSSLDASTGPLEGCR
Mitogen-activated protein kinase 3 (Homo sapiens), sequence (P27361 whole entry): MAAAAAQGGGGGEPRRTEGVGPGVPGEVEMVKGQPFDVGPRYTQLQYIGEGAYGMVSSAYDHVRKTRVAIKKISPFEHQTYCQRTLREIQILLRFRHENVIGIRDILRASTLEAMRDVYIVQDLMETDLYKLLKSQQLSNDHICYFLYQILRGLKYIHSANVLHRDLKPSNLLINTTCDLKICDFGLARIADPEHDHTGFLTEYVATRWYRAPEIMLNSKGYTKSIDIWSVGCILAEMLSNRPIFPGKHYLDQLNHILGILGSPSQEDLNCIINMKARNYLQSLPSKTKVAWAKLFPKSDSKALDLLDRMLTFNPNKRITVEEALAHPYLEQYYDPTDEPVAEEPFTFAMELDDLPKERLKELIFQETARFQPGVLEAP
Glycogen synthase kinase-3 beta (Homo sapiens), sequence (P49841 whole entry, looked up): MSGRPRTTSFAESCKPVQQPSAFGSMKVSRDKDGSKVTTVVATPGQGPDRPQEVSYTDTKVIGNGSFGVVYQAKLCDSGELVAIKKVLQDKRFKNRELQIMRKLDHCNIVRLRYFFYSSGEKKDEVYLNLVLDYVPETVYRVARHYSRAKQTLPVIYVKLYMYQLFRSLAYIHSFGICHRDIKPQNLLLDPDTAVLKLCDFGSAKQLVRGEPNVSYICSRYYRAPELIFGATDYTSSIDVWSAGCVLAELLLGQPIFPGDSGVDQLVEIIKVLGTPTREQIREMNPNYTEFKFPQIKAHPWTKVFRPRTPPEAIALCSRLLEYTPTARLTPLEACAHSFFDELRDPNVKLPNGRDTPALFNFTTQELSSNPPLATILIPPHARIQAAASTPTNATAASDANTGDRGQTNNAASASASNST
Mitogen-activated protein kinase 1 (Homo sapiens), sequence (P28482 whole entry): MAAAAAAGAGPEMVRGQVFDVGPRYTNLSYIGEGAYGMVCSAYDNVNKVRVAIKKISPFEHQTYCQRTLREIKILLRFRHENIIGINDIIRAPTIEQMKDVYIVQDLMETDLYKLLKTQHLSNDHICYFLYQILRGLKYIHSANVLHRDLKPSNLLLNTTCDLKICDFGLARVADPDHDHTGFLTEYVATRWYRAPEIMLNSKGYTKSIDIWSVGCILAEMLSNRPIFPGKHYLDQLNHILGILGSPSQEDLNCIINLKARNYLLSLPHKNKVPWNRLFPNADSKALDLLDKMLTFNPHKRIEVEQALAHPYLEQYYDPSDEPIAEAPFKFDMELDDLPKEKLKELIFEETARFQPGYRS
Homeodomain-interacting protein kinase 1 (Homo sapiens), sequence (Q86Z02 whole entry, looked up): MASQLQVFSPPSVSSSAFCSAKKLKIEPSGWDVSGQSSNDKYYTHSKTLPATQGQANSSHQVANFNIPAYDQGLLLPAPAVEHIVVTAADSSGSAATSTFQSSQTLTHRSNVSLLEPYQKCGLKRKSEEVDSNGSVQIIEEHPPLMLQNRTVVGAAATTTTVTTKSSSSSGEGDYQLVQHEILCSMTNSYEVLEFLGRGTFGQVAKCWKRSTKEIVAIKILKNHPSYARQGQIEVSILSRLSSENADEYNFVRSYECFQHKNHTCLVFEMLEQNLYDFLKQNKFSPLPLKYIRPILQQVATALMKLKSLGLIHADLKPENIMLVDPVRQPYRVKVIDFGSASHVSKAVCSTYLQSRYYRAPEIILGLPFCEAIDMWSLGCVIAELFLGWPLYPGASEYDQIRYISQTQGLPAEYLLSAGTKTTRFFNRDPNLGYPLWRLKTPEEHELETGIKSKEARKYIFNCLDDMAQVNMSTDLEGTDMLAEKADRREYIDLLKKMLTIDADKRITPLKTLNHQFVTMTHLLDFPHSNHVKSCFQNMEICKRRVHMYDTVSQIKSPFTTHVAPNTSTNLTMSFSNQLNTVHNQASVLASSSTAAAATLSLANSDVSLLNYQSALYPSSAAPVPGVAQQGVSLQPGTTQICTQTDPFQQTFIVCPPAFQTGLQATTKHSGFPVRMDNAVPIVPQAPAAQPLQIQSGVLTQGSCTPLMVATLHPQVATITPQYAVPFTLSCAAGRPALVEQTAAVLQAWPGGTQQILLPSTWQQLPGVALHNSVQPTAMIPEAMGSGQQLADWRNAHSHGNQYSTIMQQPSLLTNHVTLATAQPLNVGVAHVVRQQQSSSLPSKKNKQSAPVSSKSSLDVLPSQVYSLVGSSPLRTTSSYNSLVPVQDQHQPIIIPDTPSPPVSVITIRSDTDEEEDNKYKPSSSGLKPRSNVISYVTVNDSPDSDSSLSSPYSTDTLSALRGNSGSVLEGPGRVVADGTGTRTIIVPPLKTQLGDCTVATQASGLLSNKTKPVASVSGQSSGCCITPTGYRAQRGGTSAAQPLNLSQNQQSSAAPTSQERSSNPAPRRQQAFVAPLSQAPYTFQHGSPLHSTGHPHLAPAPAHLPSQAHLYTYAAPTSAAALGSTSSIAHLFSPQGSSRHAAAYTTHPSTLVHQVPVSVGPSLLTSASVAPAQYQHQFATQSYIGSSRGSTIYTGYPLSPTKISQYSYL

For the compound `NC(=O)c1sc(-n2cnc3ccccc32)cc1OCc1ccccc1Br`, the inhibition in [1] was 11.8%; in [2], -1.6%; in assay [3], 7.12%; in assay [4], 0.95%; in assay [5], 7.54%; in [6], 4.13%. Besides, the inhibition came out at 6% in assay [7], 3.31% in assay [8], 5.56% in assay [9] and 1.19% in [10].
For `NS(=O)(=O)c1ccc(NC=C2C(=O)Nc3ccc4ncsc4c32)cc1`, the inhibition worked out at 71.8% in assay [1]; 14.2% in assay [2]; 47.4% in assay [3]; 2.67% in assay [4]; 21.7% in assay [5]; 8.45% in [6]. Moreover, the inhibition was 36.1% in assay [7], 11% in assay [8], 47.4% in [9] and 7.04% in assay [10].
Regarding `COc1ccc2ncnc(Nc3ccc(OCc4ccccc4)cc3)c2c1`, the inhibition in [1] worked out at 0.7%; in assay [2], 0.26%; in assay [3], 3.41%; in assay [4] it was 0.67%; in assay [5] it was 1.18%; in assay [6], 3.85%. Besides, the inhibition is 2.97% in assay [7], 2.37% in [8], 2.37% in [9] and 4.06% in assay [10].
`CN(C)CCCn1c(-c2nonc2N)nc2cnccc21`: the inhibition is 12.3% in assay [1]; 1.03% in assay [2]; -0.49% in assay [3]; 0.39% in assay [4]; 0.4% in assay [5]; 5.36% in assay [6]. Further, the inhibition in [7] was 4.57%; in assay [8], 2.21%; in assay [9] it was 4.9%; in [10], 2.32%.
For the compound `COc1cccc(-n2nc(C)c3c(N/N=C(\C)c4ccncc4)ncnc32)c1`, the inhibition in assay [1] is 9.41%; in assay [2] it was -1.66%; in [3], 2.66%; in [4], -1.56%; in assay [5] it was 2.79%; in assay [6], 1.92%. The inhibition in assay [7] was 2.01%; in assay [8], 2.86%; in assay [9] it was 1.42%; in assay [10], -1.05%.
For `CC(C)c1ccc2c(c1)NC(=O)/C2=N/Nc1ccc(S(N)(=O)=O)cc1`, the inhibition in [1] is 16.8%; in assay [2], -1.88%; in assay [3] it was 4.72%; in assay [4] it was 0.27%; in assay [5], 1.57%; in [6] it was 0.14%. Further, the inhibition in assay [7] was determined as 0.34%; in [8] it was 2.02%; in assay [9], 0.4%; in assay [10], 1.56%.
For `NS(=O)(=O)c1cccc(Nc2cc(-c3ccc(F)cc3)n[nH]2)c1`, the inhibition in assay [1] came out at 9.59%; in assay [2], 2.17%; in assay [3], 7.35%; in assay [4], 1.27%; in [5], 6.82%; in assay [6] it was 1.28%. The inhibition worked out at 4.86% in assay [7], 4.24% in assay [8], 3.83% in assay [9] and 4.14% in assay [10].
For `Cc1cc(-c2ccccn2)cc(C)c1/C=C/c1cncc(-c2nn[nH]n2)c1`, the inhibition was 13.7% in assay [1]; 1.03% in assay [2]; 5.14% in assay [3]; 1.94% in assay [4]; 7.19% in [5]; 5.13% in assay [6]. Moreover, the inhibition amounted to 9.24% in assay [7], 4.92% in assay [8], 7.24% in assay [9] and 5.71% in assay [10].
Turning to `CCS(=O)(=O)c1ccc(OC)c(Nc2nccc(N(C)c3ccc4c(C)n[nH]c4c3)n2)c1`, the inhibition in assay [1] was 1.7%; in assay [2] it was -2.02%; in assay [3] it was 1.03%; in [4] it was 0.52%; in assay [5] it was 1.15%; in assay [6] it was 3.79%. Further, the inhibition worked out at 2.08% in assay [7], 5.51% in [8], 5.64% in [9] and 4.15% in assay [10].
In the case of `Nc1nccc(C#Cc2cncnc2Nc2ccc(OCc3cccc(F)c3)c(Cl)c2)n1`, the inhibition was 10.5% in assay [1]; -0.05% in [2]; 6.94% in assay [3]; 4.23% in assay [4]; 8.43% in assay [5]; 3.97% in assay [6]. In addition, the inhibition came to 4.23% in assay [7], 3.54% in [8], 4.87% in assay [9] and 1.83% in [10].
Take `CCCN1CCCC(c2ccc(Nc3nc(Nc4cc(F)ccc4C(N)=O)c4cc[nH]c4n3)c(OC)c2)C1` (stereo not given): the inhibition came to 4.25% in assay [1]; 46% in [2]; 79.5% in [3]; 58.1% in [4]; 84.3% in [5]; 70.3% in assay [6]. Besides, the inhibition in [7] was found to be 91.3%; in assay [8], 8.06%; in [9] it was 36.5%; in [10], 5.61%.
On to `O=C(Nc1ccc(Oc2ccc3[nH]c(NC(=O)c4ccco4)nc3c2)cc1)Nc1cc(C(F)(F)F)ccc1F`, for which the inhibition was 1.83% in [1]; -4.45% in [2]; -2.14% in [3]; 13.6% in assay [4]; 66.3% in assay [5]; 0.08% in [6]. Besides, the inhibition came out at 2.67% in [7], 0.81% in assay [8], 0.8% in assay [9] and 1.59% in assay [10].
As for `O=C1Nc2ccc(-c3cccnc3)cc2C1=Cc1cc(Br)c(O)c(Br)c1`, the inhibition in assay [1] turned out to be 21.4%; in [2] it was 2.42%; in assay [3], 22.4%; in [4], 2.35%; in [5], 13.8%; in [6] it was 1.52%. Also, the inhibition was determined as 3.04% in [7], 6.12% in assay [8], 3.37% in [9] and 4.06% in [10].
`ON=C1CCc2cc(-c3nc(C4CCNCC4)[nH]c3-c3ccncc3)ccc21`: the inhibition is 4.56% in [1]; -5.24% in assay [2]; 0.65% in assay [3]; -1.3% in [4]; 2.78% in assay [5]; 2.05% in [6]. For the same compound, the inhibition in assay [7] is 3.06%; in assay [8], -1.76%; in [9] it was 1.85%; in assay [10], 1.87%.
With `Cc1ccc(C(=O)NC2CC2)cc1-c1ccc2[nH]ncc2c1`, the inhibition in assay [1] was 1.14%; in assay [2] it was -4.85%; in [3], 0.04%; in assay [4] it was 0.67%; in assay [5], 5.11%; in [6], -0.5%. For the same compound, the inhibition was -1.51% in assay [7], -3.82% in assay [8], -5.22% in assay [9] and -2.68% in assay [10].
Regarding `c1ccc(Cc2nc3ccc(Nc4ncnc5ccccc45)cc3[nH]2)cc1`, the inhibition in [1] stood at 7.73%; in assay [2], 6.99%; in assay [3], 9.6%; in assay [4] it was 4.87%; in [5], 9.82%; in assay [6], 1.51%. The inhibition in assay [7] was 3.95%; in [8], 3.59%; in assay [9], 3.76%; in assay [10], 2.28%.
Take `NS(=O)(=O)c1cccc(-c2cc3ccncc3cc2OCc2ccccc2)c1`: the inhibition in assay [1] turned out to be 3.55%; in [2], 1.1%; in assay [3] it was 6.53%; in assay [4], 1.76%; in assay [5] it was 8.61%; in assay [6], 0.94%. The inhibition in assay [7] is 3.75%; in [8] it was 4.71%; in assay [9] it was 5.84%; in [10], 4.25%.
